Entries with a potency or affinity are not part of this list. Values without a mark were called inactive.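 How the source made its calls: active means fitted half-maximal dose no more than twice the top valid tested dose, for compounds that lower signal; inconclusive means fit invalid, or curve flat with activity between -70 and -30; inactive means potency past limit, curve flat within ±30, or signal increasing.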
molecular target: NAD-dependent protein deacylase sirtuin-5, mitochondrial (Homo sapiens) (UniProt Q9NXA8); assay: SIRT5 deacylase inhibitors, dose response, biochemical, fluorescence imaging, cherry-pick, set 6 (AID 720597); conditions: Purified SirT5, succinyl-peptide-AMC/trypsin fluorescence; series mostly up to 15 µM; activity change, negative = inhibition: at the top concentration;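 further: lower AMC signal can also come from blocking the trypsin step; 0% = median of neutral control wells and -100% = median of positive control wells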
Sequence (Q9NXA8 whole entry, looked up): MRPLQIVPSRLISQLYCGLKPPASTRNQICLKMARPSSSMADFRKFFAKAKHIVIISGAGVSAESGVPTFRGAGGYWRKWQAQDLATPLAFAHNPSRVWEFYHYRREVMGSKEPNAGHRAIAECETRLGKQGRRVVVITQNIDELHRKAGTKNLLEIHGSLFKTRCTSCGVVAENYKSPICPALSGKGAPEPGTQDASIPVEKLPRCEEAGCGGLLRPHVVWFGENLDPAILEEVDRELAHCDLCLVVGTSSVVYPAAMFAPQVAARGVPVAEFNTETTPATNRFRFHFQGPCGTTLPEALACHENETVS

Compound	activity change, negative = inhibition
O=C(NC1CCCC1)[C@H]1[C@H](CO)[C@H]2Cn3c(ccc(-c4ccncc4)c3=O)[C@H]2N1CCc1ccccc1	1.4%
O=C(Nc1ccccc1)N1C[C@@H]2[C@H](c3ccccc31)[C@@H](CO)N2CC1CCCC1	-14.1%
C[C@H]1CN([C@@H](C)CO)C(=O)c2ccccc2-c2ccccc2CO[C@@H]1CN(C)Cc1ccc(C(F)(F)F)cc1	7.02%
C[C@H]1CN([C@@H](C)CO)S(=O)(=O)c2ccc(C#Cc3ccc(F)cc3)cc2O[C@H]1CN(C)S(=O)(=O)c1ccc(F)cc1	-20%
C[C@@H]1CN([C@H](C)CO)S(=O)(=O)c2ccc(/C=C/c3ccccc3)cc2O[C@H]1CN(C)C(=O)NC1CCCCC1	4.48%
O=C(Nc1cc(F)ccc1F)N1CC(=O)N2[C@@H](CO)[C@@H](c3ccc(C#CC4CCCCC4)cc3)[C@@H]2C1	-15.7%
CCCNC(=O)N1CC2(C1)[C@H](c1ccccc1)[C@H](CO)N2C(=O)C1CC1	-10.3%
C[C@@H]1CN([C@@H](C)CO)S(=O)(=O)c2ccc(C#C[C@@H](C)O)cc2O[C@@H]1CN(C)Cc1ccc(-c2ccccc2)cc1	24.3%
COCC#Cc1ccc2c(c1)O[C@@H](CN(C)CC1CCCC1)[C@H](C)CN([C@@H](C)CO)S2(=O)=O	15.1%
CCCC#Cc1ccc([C@@H]2[C@H]3CN(S(=O)(=O)Cc4ccccc4)CCCCN3[C@H]2CO)cc1	25.8%
C[C@H](CO)N1C[C@H](C)[C@H](CN(C)Cc2ccccc2)Oc2cc(/C=C/c3ccccc3)ccc2S1(=O)=O	-19.4%
CC(C)CC#Cc1ccc2c(c1)O[C@@H](CN(C)C(=O)Nc1ccccc1F)[C@@H](C)CN([C@@H](C)CO)S2(=O)=O	-14.6%
